Giardia killer: kills Giardia lamblia; Giardia lamblia trophozoite viability; activity change, % at 7.66 µM, hits read low; 0.15% of 340,000 active; AID 540267; in the data active = activity change below about -80%; inconclusive = between about -30% and that limit;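 also: parasites exposed to compound for two days anaerobically before the ATP read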
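ATP-content bioluminescence gauges trophozoite survival. Cells (100/well) receive compound and incubate anaerobically for 48 hrs at 37 deg C; detection reagent follows for 15-30 min at room temperature.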
DT40 TDP1 CPT: DT40-hTDP1 cell growth loss with CPT. Potency, µM (doses to about 46.2 µM), without a hit: at the highest dose activity change, negative = growth inhibition, actives largely listed as inhibitors. chicken DT40 Tdp1-/-;hTDP1 cells + 20 nM CPT, ATP luminescence, 48 h. 12% of 420,000 active; also: potency is read from the fitted curve at half-maximal effect; nearly all actives have a fitted effect of over 55% in size
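Chicken DT40 Tdp1-/- cells complemented with human TDP1, 400 cells/well, exposed to compounds plus 20 nM camptothecin for at least 48 h at 37 C; viability read as ATP content by CellTiter-Glo luminescence.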
TDP1 cell noCPT: qHTS for Inhibitors of human tyrosyl-DNA phosphodiesterase 1 (TDP1): qHTS in cells in absence of CPT; Potency, µM (series often up to 46.2 µM), for inactives: top-dose activity change, negative = growth inhibition, actives largely listed as inhibitors; 15% of 420,000 active; DT40 Tdp1-/- hTDP1 cells, no CPT, ATP luminescence, 48 h; AID 686978, 2013; also: potency is read from the fitted curve at half-maximal effect; nearly all actives have a fitted effect of over 55% in size
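Cells were dispensed at 400 per well, compounds added by pin tool, plates incubated ≥48 hr at 37 °C, then CellTiter-Glo added for 30 min at room temperature before luminescence reading. Line: DT40 Tdp1-/- complemented with hTDP1; camptothecin omitted.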
IL1B secr inh: inflammasome signaling inhibition, IL-1 beta readout; activity change, % at 57.5 µM; THP-1 LPS/ATP IL-1B secretion, AlphaLISA, 16 h; stronger effect = lower value; 4.7% of 360,000 active; in the data active = activity change below about -50%; inconclusive = mostly about -30% to -49%
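THP-1 cells pretreated 1 hr with compounds (up to 57.5 uM final), then stimulated with LPS (250 ng/mL final) plus ATP (1.25 mM final); secreted IL-1B measured by AlphaLISA after 16 hr, decreased signal indicating inhibition.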
TDP1 inh: inhibitors of human tyrosyl-DNA phosphodiesterase TDP1; Q9NUW8; recombinant TDP1, AlphaScreen DNA substrate cleavage; Potency, µM (series often up to 130 µM), without a hit: top-dose activity change, negative = inhibition, hits mostly inhibitors; 0.28% of 350,000 active; AID 485290; also: potency is read from the fitted curve at half-maximal effect; nearly all actives have a fitted effect of over 40% in size
Target sequence (Q9NUW8 whole entry, looked up): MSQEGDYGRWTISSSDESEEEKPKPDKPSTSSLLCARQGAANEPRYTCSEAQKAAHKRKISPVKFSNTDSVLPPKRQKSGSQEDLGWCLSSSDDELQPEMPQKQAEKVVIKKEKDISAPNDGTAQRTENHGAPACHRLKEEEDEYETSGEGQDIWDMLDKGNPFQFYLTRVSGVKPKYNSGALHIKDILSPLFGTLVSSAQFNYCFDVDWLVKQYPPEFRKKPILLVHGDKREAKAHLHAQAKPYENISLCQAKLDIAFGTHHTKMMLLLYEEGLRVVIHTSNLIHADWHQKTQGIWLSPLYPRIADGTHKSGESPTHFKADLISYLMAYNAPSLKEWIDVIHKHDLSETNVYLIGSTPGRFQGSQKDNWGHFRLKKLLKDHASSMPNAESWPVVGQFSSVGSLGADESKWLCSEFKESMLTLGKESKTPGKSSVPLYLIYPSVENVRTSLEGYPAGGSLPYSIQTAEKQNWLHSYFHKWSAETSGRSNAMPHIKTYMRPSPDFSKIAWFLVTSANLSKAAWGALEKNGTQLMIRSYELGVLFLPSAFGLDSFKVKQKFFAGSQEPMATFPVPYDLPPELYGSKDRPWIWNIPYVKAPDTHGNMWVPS
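Signal: AlphaScreen proximity between streptavidin donor and anti-FITC acceptor beads on intact substrate. Reaction: Tdp1 1 nM, substrate 15 nM final, 5 min RT after 15 min compound preincubation.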
ELG1 DNA repair: blocks ELG1-dependent DNA repair in HEK293T cells | HEK293T ELG1-luciferase reporter, luminescence, 16 h; DNA damage induced by 5-fluorouridine | Potency, µM (titrated, usually from 46.1 µM), inactives show at the top dose activity change, negative = inhibition, actives largely listed as inhibitors | 2.3% of 330,000 active | AID 504467; also: potency is read from the fitted curve at half-maximal effect; nearly all actives have a fitted effect of over 55% in size
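Cells (2,000 per well) received 5-fluorouridine plus test compound or DMSO and were incubated 16 hr at 37 °C, 5% CO2. Luciferase activity was read by luminescence 30 min after ONE-Glo addition; signal suppression marked inhibition of damage-induced ELG1 function.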
* hit, by the source's call; [ ] = another dose, or the depositor's remark. Hits are enriched below; roughly 19% of the tested compounds scored in any of these assays. Unless noted, calls follow the shape of the dose curve; as a rule, active = well fitted curve in the direction sought with a large enough effect; inconclusive = small, poorly fitted or top-dose-only effect, or another doubt; inactive = no such curve, though single readings can be large; an effect the other way counts as inactive or inconclusive. % is scaled to controls: 0 for no effect and ±100 for the full control effect.

Cc1ccc(CN(Cc2ccco2)c2cnc(S(C)(=O)=O)nc2C(=O)Nc2ccc(Br)cc2)o1 was read as DT40 TDP1 CPT 18µM*, TDP1 cell noCPT inconclusive and TDP1 inh 8%.
For Cc1cc(C)c(NC(=O)Nc2ccc3c(c2)OCO3)c(C)c1 the results were Giardia killer -5, DT40 TDP1 CPT 12µM*, TDP1 cell noCPT inconclusive, IL1B secr inh -3, TDP1 inh 1%[56.1 µM] and ELG1 DNA repair inconclusive.
`CCOC(=O)N1CCN(C(=O)C[C@@H]2C[C@@]3(C(=O)OCC)CCC=C3N(Cc3ccco3)C2=O)CC1` gave DT40 TDP1 CPT 0%, TDP1 cell noCPT -13% and IL1B secr inh 4.
For COc1cc2c(cc1OC)C(C)N(C(=O)c1cc(C)on1)CC2 (stereo unspecified) the results were Giardia killer 6, DT40 TDP1 CPT 0.82µM*, TDP1 cell noCPT 1µM*, IL1B secr inh 36, TDP1 inh 3% and ELG1 DNA repair 9%.
`COc1cc(OCC(=O)NC(C)C)cc2c1C(=O)O[C@@H](C)CCCC(=O)CCCCC2` gave Giardia killer -12, DT40 TDP1 CPT inconclusive, TDP1 cell noCPT 21µM*, IL1B secr inh -11 and ELG1 DNA repair -8%.
For CCOC(=O)[C@]12CCC=C1N(CCC1=CCCCC1)C(=O)[C@H](CC(=O)NCc1cccc3ccccc13)C2 the results were DT40 TDP1 CPT inconclusive, TDP1 cell noCPT inconclusive and IL1B secr inh -15.
For NC(=O)CSc1nc2ccccc2c(=O)n1CCc1ccccc1 the results were Giardia killer 0, DT40 TDP1 CPT -15%, TDP1 cell noCPT inconclusive, IL1B secr inh 17 and ELG1 DNA repair -1%.
Screening Cc1ccccc1Cn1nnc2c(=O)[nH]c(C3CCN(C(=O)c4ccccc4)CC3)nc21 returned DT40 TDP1 CPT -11%, TDP1 cell noCPT -14% and TDP1 inh 4%.
CCOC(=O)c1sc(NC(=O)C2CC(=O)N(c3ccc4c(c3)OCCO4)C2)nc1C (stereo unspecified) was read as Giardia killer 0, DT40 TDP1 CPT -29%, TDP1 cell noCPT inconclusive, IL1B secr inh -5, TDP1 inh 1%[56.1 µM] and ELG1 DNA repair -26%.
Screening CCN1CCN(c2ccc(S(=O)(=O)N3CCCCC3)cc2NC(=O)c2ccc(F)cc2)CC1 returned Giardia killer -6, DT40 TDP1 CPT inconclusive, TDP1 cell noCPT 21µM*, IL1B secr inh -9, TDP1 inh 4% and ELG1 DNA repair 2%.
Screening CC(CCc1ccccc1)NC(=O)COC(=O)c1ccc(S(C)(=O)=O)c([N+](=O)[O-])c1 (stereo unspecified) returned Giardia killer 1, DT40 TDP1 CPT 2.3µM*, TDP1 cell noCPT 2.3µM*, IL1B secr inh -108*, TDP1 inh 4% and ELG1 DNA repair inconclusive.
For CC(CSC(=O)c1ccccc1)C(=O)N1C[C@@H](Sc2ccccc2)C[C@H]1C(=O)O (stereo partly specified) the results were DT40 TDP1 CPT -1% and TDP1 cell noCPT -4%.
For CCOc1ccc(N(CC(=O)N2CCN(c3ccccc3OC)CC2)S(=O)(=O)c2ccc(C)cc2)cc1 the results were Giardia killer -12, DT40 TDP1 CPT inconclusive, TDP1 cell noCPT 21µM*, IL1B secr inh inactive, TDP1 inh 3% and ELG1 DNA repair inconclusive.
CCOc1ccc(NC(=O)CCSc2ccc(C)cc2)cc1 was read as Giardia killer -11, DT40 TDP1 CPT inconclusive, TDP1 cell noCPT 16µM*, IL1B secr inh 0, TDP1 inh 1% and ELG1 DNA repair -5%.
Screening CN(CCCC1CCCC1)C(=O)c1cc(COc2ccc(F)cc2F)on1 returned Giardia killer -4, DT40 TDP1 CPT inconclusive, TDP1 cell noCPT inconclusive, IL1B secr inh -51* and ELG1 DNA repair inconclusive.
`Cc1c(-c2nc(N)nc(Nc3ccc(F)cc3)n2)oc2ccccc12` gave Giardia killer 5, DT40 TDP1 CPT inconclusive, TDP1 cell noCPT inconclusive, TDP1 inh 1% and ELG1 DNA repair inconclusive.
`CC1=NN(C(N)=S)C(=O)C1N=Nc1ccc(F)cc1` (stereo unspecified) gave Giardia killer -15, DT40 TDP1 CPT -24%, TDP1 cell noCPT inconclusive, IL1B secr inh -8 and ELG1 DNA repair inconclusive.
Screening C=CCOc1c(Br)cc(CNn2nnnc2N)cc1OC returned Giardia killer -3, DT40 TDP1 CPT -20%, TDP1 cell noCPT 7.3µM*, IL1B secr inh 24, TDP1 inh 0% and ELG1 DNA repair -7%.
Screening Cc1ccc(CNC(=S)Nc2ccc3c(c2)c(=O)n(C)n3Cc2cccc(C(F)(F)F)c2)cc1 returned DT40 TDP1 CPT 26µM*, TDP1 cell noCPT 15µM* and IL1B secr inh -18.
Screening CC(=O)c1ccc(N2CCN(S(=O)(=O)c3c(C)nc4sc(C)cn4c3=O)CC2)cc1 returned DT40 TDP1 CPT 4%, TDP1 cell noCPT -11% and TDP1 inh -5%.
Screening COc1cc2nc(N3CCOCC3)nc(NC3CC3)c2cc1OC returned DT40 TDP1 CPT 13µM* and TDP1 cell noCPT 13µM*.
For O=C(Cn1c2ccccc2c(=O)c2cc([N+](=O)[O-])ccc21)Nc1ccccc1Cl the results were Giardia killer inconclusive, DT40 TDP1 CPT inconclusive, TDP1 cell noCPT 13µM*, IL1B secr inh 8, TDP1 inh 4% and ELG1 DNA repair 30%.
`C[C@]12CCC(=O)C=C1CC[C@@H]1[C@@H]2[C@@H](O)C[C@@]2(C)[C@H]1CC[C@]2(O)C(=O)COP(=O)(O)O` gave DT40 TDP1 CPT -23% and TDP1 cell noCPT inconclusive.
`CC(C)Oc1ccc(C(=O)NC2(C(F)(F)F)NC(=O)N(CCCc3ccccc3)C2=O)cc1` (stereo unspecified) gave Giardia killer 1, DT40 TDP1 CPT inconclusive, TDP1 cell noCPT inconclusive, IL1B secr inh -64*, TDP1 inh 4% and ELG1 DNA repair -17%.
Screening N#CC1=C2SC=C(c3ccc(Br)cc3)N2CCCC1=O returned Giardia killer 9, DT40 TDP1 CPT inconclusive, TDP1 cell noCPT 23µM*, IL1B secr inh -12, TDP1 inh -4% and ELG1 DNA repair inconclusive.

Screening data from PubChem.
